# PubChem BioAssay (NCATS)
# Values without a mark were called inactive. Inconclusive results are not listed. Entries that show only a call come without a potency. Active and inactive are the calls of the source. Unless noted, the call rests on the fitted dose curve; in most records, active means well fitted curve in the direction sought with a large enough effect; inconclusive means small, poorly fitted or top-dose-only effect, or another doubt; inactive means no such curve, though single readings can be large; an effect the other way counts as inactive or inconclusive. Peptide text beside a SMILES is read from it.
# Tests used:
# [1] = target: Rap guanine nucleotide exchange factor 3 (Homo sapiens) (UniProt O95398); test: Confirmatory qHTS for agonist of cAMP-regulated guanine nucleotide exchange factor 3 (EPAC1) (AID 1645881);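 further: EPAC1 catalysed release of BODIPY-GDP from Rap1B seen as fluorescence loss; nearly all actives have a fitted effect of over 75% in size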
# Sequence of Rap guanine nucleotide exchange factor 3 (Homo sapiens) (O95398 whole entry, looked up): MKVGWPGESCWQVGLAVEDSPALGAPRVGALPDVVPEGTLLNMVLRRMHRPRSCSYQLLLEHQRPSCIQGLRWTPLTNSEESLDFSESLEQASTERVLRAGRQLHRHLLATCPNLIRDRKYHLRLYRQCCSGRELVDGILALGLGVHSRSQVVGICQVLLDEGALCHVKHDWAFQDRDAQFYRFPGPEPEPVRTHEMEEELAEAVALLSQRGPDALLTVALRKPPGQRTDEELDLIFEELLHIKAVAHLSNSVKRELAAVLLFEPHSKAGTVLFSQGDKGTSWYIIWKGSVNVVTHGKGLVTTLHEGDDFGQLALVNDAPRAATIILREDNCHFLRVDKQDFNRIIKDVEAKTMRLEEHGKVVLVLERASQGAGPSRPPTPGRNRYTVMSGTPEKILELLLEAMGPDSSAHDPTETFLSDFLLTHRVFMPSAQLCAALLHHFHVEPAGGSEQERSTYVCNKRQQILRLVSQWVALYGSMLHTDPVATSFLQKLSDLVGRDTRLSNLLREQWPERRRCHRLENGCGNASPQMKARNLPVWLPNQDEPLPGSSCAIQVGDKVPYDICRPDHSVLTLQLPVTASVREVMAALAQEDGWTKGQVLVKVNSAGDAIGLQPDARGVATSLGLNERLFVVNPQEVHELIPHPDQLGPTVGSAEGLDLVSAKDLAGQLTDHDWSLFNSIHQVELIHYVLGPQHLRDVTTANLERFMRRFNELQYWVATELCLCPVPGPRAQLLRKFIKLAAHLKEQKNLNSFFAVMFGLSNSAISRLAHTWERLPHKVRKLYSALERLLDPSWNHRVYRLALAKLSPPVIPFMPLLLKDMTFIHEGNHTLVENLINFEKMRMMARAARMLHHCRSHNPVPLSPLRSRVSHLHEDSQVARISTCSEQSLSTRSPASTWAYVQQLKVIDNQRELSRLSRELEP
# [2] = target: Rap guanine nucleotide exchange factor 4 (Homo sapiens) (UniProt Q8WZA2); test: Confirmatory qHTS for agonist of cAMP-regulated guanine nucleotide exchange factor 4 (EPAC2) (AID 1645884);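 further: nucleotide exchange releases bodipy-GDP from Rap1 and this lowers its fluorescence; nearly all actives have a fitted effect of over 65% in size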
# Sequence of Rap guanine nucleotide exchange factor 4 (Homo sapiens) (Q8WZA2 whole entry, looked up): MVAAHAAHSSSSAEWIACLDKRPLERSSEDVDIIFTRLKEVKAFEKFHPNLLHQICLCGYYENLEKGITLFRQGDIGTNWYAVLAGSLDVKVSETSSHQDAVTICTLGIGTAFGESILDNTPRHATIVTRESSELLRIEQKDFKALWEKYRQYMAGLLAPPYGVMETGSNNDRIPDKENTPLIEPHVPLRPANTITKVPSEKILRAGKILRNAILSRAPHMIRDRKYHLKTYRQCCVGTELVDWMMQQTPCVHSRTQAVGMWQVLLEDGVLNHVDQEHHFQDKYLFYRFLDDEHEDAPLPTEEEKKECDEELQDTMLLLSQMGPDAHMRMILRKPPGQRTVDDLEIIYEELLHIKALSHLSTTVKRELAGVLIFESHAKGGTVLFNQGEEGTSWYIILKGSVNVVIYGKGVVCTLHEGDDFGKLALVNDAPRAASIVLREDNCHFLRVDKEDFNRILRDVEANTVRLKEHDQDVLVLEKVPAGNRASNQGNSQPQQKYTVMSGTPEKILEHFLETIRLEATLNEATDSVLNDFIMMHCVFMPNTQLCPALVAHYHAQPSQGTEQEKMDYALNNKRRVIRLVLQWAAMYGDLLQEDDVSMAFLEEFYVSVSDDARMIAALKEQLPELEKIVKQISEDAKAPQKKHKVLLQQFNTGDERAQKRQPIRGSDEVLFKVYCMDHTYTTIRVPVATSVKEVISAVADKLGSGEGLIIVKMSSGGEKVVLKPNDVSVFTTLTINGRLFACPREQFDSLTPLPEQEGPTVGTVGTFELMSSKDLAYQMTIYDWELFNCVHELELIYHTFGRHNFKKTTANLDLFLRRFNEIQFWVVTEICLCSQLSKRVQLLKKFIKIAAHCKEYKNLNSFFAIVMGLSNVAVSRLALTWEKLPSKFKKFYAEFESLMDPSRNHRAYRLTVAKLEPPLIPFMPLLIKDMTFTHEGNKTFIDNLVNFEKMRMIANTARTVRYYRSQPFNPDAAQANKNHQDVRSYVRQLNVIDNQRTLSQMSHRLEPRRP
# [3] = target: Rap guanine nucleotide exchange factor 4 (Homo sapiens) (UniProt Q8WZA2); test: Confirmatory qHTS for antagonist of cAMP-regulated guanine nucleotide exchange factor 4 (EPAC2) (AID 1645885); further: nearly all actives have a fitted effect of over 25% in size; further: potency means the concentration at half of the fitted maximal effect
# [4] = target: Rap guanine nucleotide exchange factor 3 (Homo sapiens) (UniProt O95398); test: Counterscreen qHTS for antagonist of cAMP-regulated guanine nucleotide exchange factor 3 (EPAC1) (AID 1645888);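 further: fluorescence loss as bound BODIPY-GDP is released from Rap1B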
# Procedure, shortened: (§1)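 Measured: fluorescence of BODIPY-GDP bound to Rap1B, which falls as exchange proceeds. Conditions include 50 uM competing GDP, 5 and 30 min reads, and a later cAMP challenge for antagonist detection.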
# [5] = target: Rap guanine nucleotide exchange factor 3 (Homo sapiens) (UniProt O95398); test: Counterscreen qHTS for agonist of cAMP-regulated guanine nucleotide exchange factor 3 (EPAC1) (AID 1645889); further: nearly all actives have a fitted effect of over 40% in size
# Procedure, shortened: as §1
# [6] = target: Cytochrome P450 3A4 (Homo sapiens) (UniProt P08684); test: qHTS Assay for Inhibitors and Substrates of Cytochrome P450 3A4 (AID 884); further: nearly all actives have a fitted effect of over 50% in size
# Sequence of Cytochrome P450 3A4 (Homo sapiens) (P08684 whole entry, looked up): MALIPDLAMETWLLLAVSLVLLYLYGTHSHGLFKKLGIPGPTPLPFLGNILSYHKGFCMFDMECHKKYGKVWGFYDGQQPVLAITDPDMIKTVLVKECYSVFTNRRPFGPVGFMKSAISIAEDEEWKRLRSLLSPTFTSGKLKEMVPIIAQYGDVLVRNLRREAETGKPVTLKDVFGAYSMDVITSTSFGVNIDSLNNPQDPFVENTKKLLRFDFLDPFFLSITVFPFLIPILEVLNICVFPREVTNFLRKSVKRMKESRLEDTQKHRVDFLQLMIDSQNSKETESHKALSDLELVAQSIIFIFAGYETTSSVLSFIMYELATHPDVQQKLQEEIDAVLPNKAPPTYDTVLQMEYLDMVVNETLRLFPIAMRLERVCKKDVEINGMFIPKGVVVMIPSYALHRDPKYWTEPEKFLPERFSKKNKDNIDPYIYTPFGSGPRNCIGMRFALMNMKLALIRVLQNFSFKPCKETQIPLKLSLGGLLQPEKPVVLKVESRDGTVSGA
# Procedure, shortened: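 Luminescent readout of luciferin produced by CYP3A4 (20 nM) dealkylation of Luciferin-PPXE, 25 uM (its KM). NADPH-driven reaction ran 60 min at RT after 10 min compound preincubation; data scaled to 57 uM ketoconazole as 100% inhibition.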
# [7] = Confirmation and Secondary Assay for Modulators of Hemoglobin Beta Chain Splicing at IVS2 705 locus (AID 930);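 further: HeLa cells stably expressing the EGFP-705 splicing reporter; GFP fluorescence per well restored by corrected splicing of the IVS2-705 intron in EGFP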
# Procedure, shortened: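 Assay measures total GFP intensity per well in HeLa EGFP-705 cells after 2 days with compound; mis-splicing normally truncates EGFP, so fluorescence indicates corrected splicing.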
# [8] = target: Ubiquitin carboxyl-terminal hydrolase 1 (Homo sapiens) (UniProt O94782); test: Inhibitors of USP1/UAF1: Pilot qHTS (AID 504865);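 further: rhodamine fluorescence freed from ubiquitin-rhodamine substrate followed over time; top concentration of the series differs between compounds; nearly all actives have a fitted effect of over 35% in size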
# Sequence of Ubiquitin carboxyl-terminal hydrolase 1 (Homo sapiens) (O94782 whole entry, looked up): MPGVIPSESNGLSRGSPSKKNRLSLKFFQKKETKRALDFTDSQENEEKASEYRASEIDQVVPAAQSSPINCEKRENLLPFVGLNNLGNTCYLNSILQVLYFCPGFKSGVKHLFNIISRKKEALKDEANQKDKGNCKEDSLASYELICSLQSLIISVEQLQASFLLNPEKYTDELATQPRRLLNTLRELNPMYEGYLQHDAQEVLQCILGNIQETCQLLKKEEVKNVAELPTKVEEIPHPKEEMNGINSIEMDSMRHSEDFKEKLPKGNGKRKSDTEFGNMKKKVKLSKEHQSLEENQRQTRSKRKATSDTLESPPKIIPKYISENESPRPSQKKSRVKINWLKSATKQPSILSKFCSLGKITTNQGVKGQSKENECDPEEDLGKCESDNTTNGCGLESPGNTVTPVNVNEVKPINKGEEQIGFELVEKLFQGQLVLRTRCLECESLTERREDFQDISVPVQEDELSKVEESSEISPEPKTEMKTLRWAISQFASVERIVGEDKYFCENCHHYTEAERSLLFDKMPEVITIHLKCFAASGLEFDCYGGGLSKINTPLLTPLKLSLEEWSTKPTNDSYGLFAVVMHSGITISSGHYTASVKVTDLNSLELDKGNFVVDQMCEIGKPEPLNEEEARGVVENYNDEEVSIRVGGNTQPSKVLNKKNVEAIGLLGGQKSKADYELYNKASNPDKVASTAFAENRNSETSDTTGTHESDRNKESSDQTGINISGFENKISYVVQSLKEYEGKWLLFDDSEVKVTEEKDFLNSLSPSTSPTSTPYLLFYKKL
# Procedure, shortened: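 In 50mM HEPES pH 7.8 containing 0.5mM EDTA, 1mM TCEP, 0.1 mg/ml BSA and 0.01% Tween-20, 1nM USP1/UAF1 is exposed to compound for 15 min, then Ub-Rho (150nM final) is added and fluorescence is read over time.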
# [9] = Confirmation and Secondary Assay for Modulators of Hemoglobin Beta Chain Splicing at IVS2 654 locus (AID 910);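 further: per-well total GFP intensity by laser scanning cytometry after 2-day treatment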
# Procedure, shortened: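 HeLa cells stably carrying EGFP interrupted by mutant beta-globin IVS2-654 intron (CMV-driven) were treated with compound for 2 days at 37C; corrected splicing was scored as total peak GFP intensity per well (488 nm excitation, 500-520 nm emission).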
# [10] = AP1 Signaling Pathway (AID 357; active means well fitted curve in either direction with a large enough effect, not every such curve was filed as active;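 further: ME-180 reporter cells stimulated with EGF at its EC50 level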)
# Procedure, shortened: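 In this screen, ME-180 cells in Opti-MEM with 0.5% dialyzed FBS received EC50 EGF and compound titrations for 5 h. AP-1 reporter beta-lactamase was detected via CCF4 ratio, giving AC50 for positive and negative modulators.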
# [11] = target: Cytochrome P450 1A2 (Homo sapiens) (UniProt P05177); test: p450-cyp1a2 (AID 410; calls by dose curve)
# Sequence of Cytochrome P450 1A2 (Homo sapiens) (P05177 whole entry, looked up): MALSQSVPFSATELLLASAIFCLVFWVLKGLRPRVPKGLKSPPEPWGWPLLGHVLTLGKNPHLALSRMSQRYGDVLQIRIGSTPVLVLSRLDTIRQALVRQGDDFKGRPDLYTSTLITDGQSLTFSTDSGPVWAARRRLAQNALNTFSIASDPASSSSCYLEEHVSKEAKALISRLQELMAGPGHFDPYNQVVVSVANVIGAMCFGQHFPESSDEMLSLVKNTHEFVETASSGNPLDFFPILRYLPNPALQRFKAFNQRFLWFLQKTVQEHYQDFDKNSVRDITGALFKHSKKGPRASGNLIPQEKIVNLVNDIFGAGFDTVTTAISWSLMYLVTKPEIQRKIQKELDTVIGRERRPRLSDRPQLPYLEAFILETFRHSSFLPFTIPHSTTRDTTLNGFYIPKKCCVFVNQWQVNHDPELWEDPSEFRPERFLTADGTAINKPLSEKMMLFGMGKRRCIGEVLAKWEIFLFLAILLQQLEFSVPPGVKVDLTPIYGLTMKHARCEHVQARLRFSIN
# Procedure, shortened: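 Read-out is luminescence from luciferin produced by CYP1A2 demethylation of Luciferin-ME (100uM, at Km). Detection reagent stopped the 60 min NADPH-dependent reaction; signals were normalized to 57 uM furafylline.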
# [12] = NFAT Signaling Pathway (AID 444; active means well fitted curve in either direction with a large enough effect, not every such curve was filed as active;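 further: carbachol stimulus at about its EC50 of 1 µM final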); conditions: Jurkat NFAT-bla M1, carbachol, beta-lactamase ratio, 5 h; at 17.2 µM (top of the series) unless noted
# Procedure, shortened: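 Jurkat cells carrying an NFAT-driven β-lactamase reporter and co-transfected muscarinic M1 receptor were treated with compound plus carbachol (1 uM final, an EC50 level) for 5 h at 37 °C. CCF4 loading followed for 1 h at RT; 460/530 nm ratio gave %activity.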
# [13] = Stat Signaling Pathway (AID 446; active means well fitted curve in either direction with a large enough effect, not every such curve was filed as active;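 further: ME-180 cervical cancer cells given 40 pM IL-6 alongside compound; SIE-controlled beta-lactamase reporter measured as 460/530 nm FRET emission ratio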)
# Procedure, shortened: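 FRET read-out (405 nm excitation, 460/530 nm emission) of a beta-lactamase reporter under a STAT-inducible element in ME-180 cervical carcinoma cells. Cells with compound receive 40 pM IL-6 for 5 h. Values are normalised to AC90 stimulation and AC90 JAK-inhibitor controls.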
# [14] = target: Mitogen-activated protein kinase 10 (Mus musculus) (UniProt Q61831); test: JNK3 AlphaScreen Assay (AID 530; active means well fitted curve in either direction with a large enough effect, not every such curve was filed as active;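 further: kinase came from lysate of stimulated human HepG2 cells; signal reports phosphorylation of biotinylated GST-cJun 1-79 at Ser73 with 10 µM ATP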)
# Procedure, shortened: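 Biotinylated GST-cJun(1-79) served as substrate for JNK3 in HepG2 lysates stimulated with IL-1beta and TNF-alpha. ATP was 10 uM final, pH 7.6. Ser73 phosphorylation was quantified by AlphaScreen (680 nm excitation).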
# [15] = target: 3',5'-cyclic-AMP phosphodiesterase 4B (Homo sapiens) (UniProt Q07343); test: qHTS Assay for Inhibitors of PDE-IV (AID 607; active means well fitted activation curve with a large enough effect in the main read-out, with a control signal flat, not every such curve was filed as active)
# Sequence of 3',5'-cyclic-AMP phosphodiesterase 4B (Homo sapiens) (Q07343 whole entry, looked up): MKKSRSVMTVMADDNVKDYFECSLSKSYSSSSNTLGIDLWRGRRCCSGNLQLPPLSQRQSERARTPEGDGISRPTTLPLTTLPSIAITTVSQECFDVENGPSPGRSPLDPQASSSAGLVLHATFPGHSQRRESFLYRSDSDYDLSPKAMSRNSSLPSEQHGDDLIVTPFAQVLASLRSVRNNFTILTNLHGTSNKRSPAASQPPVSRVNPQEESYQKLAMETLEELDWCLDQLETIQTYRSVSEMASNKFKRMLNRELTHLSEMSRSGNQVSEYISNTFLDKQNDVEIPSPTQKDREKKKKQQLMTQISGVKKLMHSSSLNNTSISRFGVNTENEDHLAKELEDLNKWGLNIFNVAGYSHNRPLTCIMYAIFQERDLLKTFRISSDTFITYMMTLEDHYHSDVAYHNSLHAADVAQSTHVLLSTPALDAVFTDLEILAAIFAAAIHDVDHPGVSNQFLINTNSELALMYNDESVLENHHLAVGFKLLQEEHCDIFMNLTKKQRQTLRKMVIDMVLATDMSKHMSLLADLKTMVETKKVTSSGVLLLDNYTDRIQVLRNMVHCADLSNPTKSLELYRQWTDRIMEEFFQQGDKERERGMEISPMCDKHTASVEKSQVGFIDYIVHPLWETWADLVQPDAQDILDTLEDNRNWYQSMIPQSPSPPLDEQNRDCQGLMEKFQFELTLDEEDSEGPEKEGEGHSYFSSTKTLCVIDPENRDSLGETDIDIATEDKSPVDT
# Procedure, shortened: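 Cell-based read-out of cAMP via a modified cyclic nucleotide-gated channel and membrane potential dye (535/590 nm) in HEK293 cells expressing PDE4 endogenously. Compounds tested up to 22.9 uM final; 100 uM RO 20-1724 reference.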
structure (smiles),measurement,setting,value
Cc1cccc(NC(=O)CN2C(=O)S/C(=C\c3ccc(O)c([N+](=O)[O-])c3)C2=O)c1,Potency,[1],inactive
same,Potency,[2],inactive
same,Potency,[3],inactive
same,Potency,[4],inactive
same,Potency,[5],inactive
Nc1ccc2ccccc2c1C(=O)c1ccccc1,Potency,[1],inactive
same,Potency,[2],inactive
same,Potency,[3],inactive
same,Potency,[4],inactive
same,Potency,[5],inactive
CCCOc1ccccc1Cn1c(=O)oc2ccccc21,Potency,[1],inactive
same,Potency,[2],inactive
same,Potency,[3],9.53 µM (active)
same,Potency,[4],inactive
CC(C)CC(NC(=O)CN)C(=O)NC(Cc1ccccc1)C(=O)O (stereo not drawn) (H-Gly-Leu-Phe-OH; configuration not given here),Potency,[6],inactive
same,Potency,[7],inactive
same,Potency,[8],inactive
COc1ccc(OCC(=O)NCCC2=CCCCC2)c([N+](=O)[O-])c1,Potency,[1],inactive
same,activation,[2],"7.73% [at 17.1 µM, percent relative to cAMP agonist control]"
same,Potency,[3],inactive
same,"activity change, negative = inhibition",[4],-6.06% [at 30.8 µM]
CCC(=O)Nc1ccc(C(=O)NNC(=O)c2ccc([N+](=O)[O-])cc2)cc1,Potency,[1],inactive
same,Potency,[2],inactive
same,Potency,[3],inactive
same,Potency,[4],inactive
same,Potency,[5],inactive
CCCCCCCCCCCCCCC(C(=O)OC)C(O)(CC(=O)OC)C(=O)OC (centres undefined),Potency,[6],inactive
same,Potency,[9],inactive
same,Potency,[7],inactive
C=N[C@H](C(=O)N[C@@H]1C(=O)N2[C@@H]1SC(C)(C)[C@@H]2C(=O)O)c1ccccc1,outcome,[10],inactive
same,Potency,[11],inactive
same,"activity change, negative = inhibition",[12],-0.342%
same,outcome,[13],inactive
same,Potency,[14],inactive
same,outcome,[15],inactive
same,Potency,[8],inactive
CCOC(=O)c1cccc(NC(=O)N2CCC(CN3CCCCCC3)CC2)c1,Potency,[1],inactive
same,Potency,[2],inactive
same,outcome,[3],inactive [at 12.7 µM]
same,Potency,[4],inactive
COC(=O)c1ccccc1NC1=C/C(=N\S(=O)(=O)c2ccc(C(=O)O)cc2)c2ccccc2C1=O,Potency,[1],inactive
same,activation,[2],"7.9% [at 17.1 µM, percent relative to cAMP agonist control]"
same,Potency,[3],inactive
same,"activity change, negative = inhibition",[4],14.1% [at 30.8 µM]
